Hit rate of the full screen: of about 300,000 compounds, about 1,200 (0.4%) were called active. Only a selection was taken, and actives are over-represented in it overall. Values without a mark were called inactive. No stated cut-off is given here; in the data, active means activity change below about -75% (passing the limit was not always enough); inconclusive means no clear call, values can overlap the other calls.

The nature of the assay: Vibrio harveyi AI-2 quorum sensing modulators, primary screen, JMH597 strain, luminescence/OD600 ratio (AID 2094).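 Further: luminescence divided by OD600 gain over 9 h not by final OD600 alone.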 The conditions noted are these: Vibrio harveyi JMH597 AI-2 luminescence/OD600 ratio, 9 h; at 7.5 µM; hits give low values; 0 = neutral-control median; strain lacks LuxN and CqsS sensors.
With `CCCCCCC(O)(CCN1CCCCC1)c1ccccc1` (configuration not stated), the activity change was 20%. As to `Cc1cc(C(=O)N/N=C/c2cc([N+](=O)[O-])cc(C)c2O)n[nH]1`, the activity change was -86.5% (active).

As for `O=C(O)/C=C/c1ccc2c(c1)OCCO2`, the activity change was 6.59%. For `O=C(CC1SC(=Nc2ccccc2)N(Cc2ccccn2)C1=O)Nc1cccc(Cl)c1` (configuration not stated), the activity change was 3.68%. Then `CC12CCC(=O)N1C(C(=O)NCCN1C(=O)S/C(=C\c3ccccc3F)C1=O)CS2` (configuration not stated), with 17%; and `COc1ccc(/C(N)=N/OC(=O)CCCc2ccccc2)cc1`, with 749%. Turning to `O=C(/C=C/c1ccc2c(c1)OCO2)NCc1cn2cc(Cl)ccc2n1`, the activity change is 2.46%.

On to `Cc1nnc(N/N=C/c2ccccn2)[nH]c1=O`, for which the activity change was -29.7%. For the compound `Cc1ccc(C(=O)NNC(=O)c2ccncc2)cc1S(=O)(=O)N1CCCCC1`, the activity change is 18%. Turning to `O=C(/C=C/c1ccc(F)cc1)NCCNC(=O)/C=C/c1ccc(F)cc1`, the activity change was 20.3%. For `O=C(COc1ccc([N+](=O)[O-])cc1)Nc1ccc(N2CCCC2)cc1`, the activity change was 44.5%. As for `COc1ccc(CCC(=O)c2ccc(OC)cc2)cc1`, the activity change was -82.8% (active). As for `COC(=O)CSc1snnc1-c1ccc(Cl)c(Cl)c1`, the activity change is 9.65%.

Take `CC(=O)Oc1ccc2c(=O)oc(-c3ccc([N+](=O)[O-])cc3)nc2c1`: the activity change was 9.78%. Next, `CC(=O)Nc1ccc(NC(=O)COc2ncnc3ccccc23)cc1`: -8.91%; `Cc1ccc(N2CCN(S(=O)(=O)N(C)C)CC2)cc1Cl`: 10.7%. Consider `CC(C)(C)c1ccc(CN2C(=O)c3ccccc3S2(=O)=O)cc1`, for which the activity change is 21.7%.

As to `CCCNC(=O)c1ccc(N2CCC3(CC2)CC(c2cccc(Br)c2)=NO3)c(NC(=O)c2ccco2)c1`, the activity change is 20.3%. `CN(C)S(=O)(=O)c1ccc(NC(=O)N2CCOCC2)cc1`: the activity change was 11.7%. On to `COc1ccc(/C=C(\C#N)C(=O)OCC(=O)N(C)C2CCS(=O)(=O)C2)cc1` (configuration not stated), for which the activity change was 22.6%.

For the compound `O=C(CC1SCCNC1=O)Nc1ccc(Cl)c(Cl)c1` (configuration not stated), the activity change is -87.7% (active).

Turning to `Cc1nn(CC(=O)Nc2ccc(F)cc2)c(=O)c2ccccc12`, the activity change is -95.2% (active). In the case of `Cc1ccc(NC(=O)C2CCN(S(=O)(=O)c3ccc4c(c3)NC(=O)CO4)CC2)cc1C`, the activity change is -2.55%. Next, `Cc1cc(CN(C)C(=O)c2cc(COc3ccc(C)c(C)c3)on2)n[nH]1`: -90.7% (active); `Cc1cccc(C)c1N1CCN(S(=O)(=O)N2CCOCC2)CC1`: 0.226%; `COc1ccc(NC(=O)CSCc2ccc([N+](=O)[O-])cc2)cc1OC`: 3.16%. On to `CCOc1ccc(/C=N\NC(=O)c2c(C)nc3cc(C)ccn23)cc1`, for which the activity change is 2.9%. For `CC(C)(C)c1ccc(OC2=CS(=O)(=O)c3ccccc32)cc1`, the activity change was -84.2% (active). As for `CCN(C(=O)COc1cccnc1[N+](=O)[O-])C1CCS(=O)(=O)C1` (configuration not stated), the activity change was 32.7%.

For the compound `CCc1ccc(-c2cc(C)no2)cc1S(=O)(=O)NCCc1ccc(S(N)(=O)=O)cc1`, the activity change was 9.18%. As to `NC(=O)c1ccc(-c2csnn2)cc1`, the activity change was -13%.

For the compound `O=C(Nc1ccccc1Cl)Nc1cccc2cccnc12`, the activity change is 24.3%. For the compound `CC1=CC=CC2=N/C(=N\S(=O)(=O)c3ccc(F)cc3F)c3ccccc3CN12`, the activity change was 21.6%. Turning to `CC(C)c1ccc(/C=C/C(=O)NNC(=O)c2cccnc2)cc1`, the activity change is 5.1%. Next, `CC(Oc1ccc(-c2ccccc2)c(F)c1)c1ccn(S(=O)(=O)c2cccc3ccccc23)n1` (configuration not stated): 27.1%; `O=C(Cn1nc(C(=O)O)c2ccccc2c1=O)Nc1ccc(F)cc1`: 18.2%. Take `Cc1ccc(Cc2nc(-c3cccc(C)c3)no2)cc1`: the activity change is -81.8% (active). As for `CC(=O)c1nn(-c2ccc(C)cc2)cc1C(=O)c1cccc(Br)c1`, the activity change was 14.3%. Take `O=C(Nc1ccccc1F)c1ccc2c(c1)OCO2`: the activity change was -3.7%. In the case of `Nc1c(-c2ccccc2)nnn1Cc1ccccc1`, the activity change is -76.6% (active). For `C=C(C)c1cccc(C(C)(C)NC(=O)NC2CCCC2)c1`, the activity change is 1.39%. On to `CCN(CC)C(=O)CN(c1cccc(OC)c1)S(=O)(=O)c1ccc(C)cc1`, for which the activity change was 9.13%.

Turning to `CC(=O)c1cccc(OCc2cc(C(=O)NC(C)Cc3cccnc3)no2)c1` (configuration not stated), the activity change is -85.8% (active). Regarding `CC1(C)C/C(=N/Nc2ccc([N+](=O)[O-])cc2[N+](=O)[O-])C(C)(C)O1`, the activity change is 18.5%.

Turning to `CC(C)(C)c1ccc(Oc2ccc(N)cc2)cc1`, the activity change was -23.7%. Next, `Cc1ccc(NS(=O)(=O)c2ccc3c(c2)NC(=O)CO3)cc1`: -85.9% (active). As for `O=C(O)c1ccc(S(=O)(=O)N2CCC(Cc3ccccc3)CC2)cc1`, the activity change is 38.4%. Regarding `COc1ccc(S(=O)(=O)NC(C)C(=O)Nc2cccc([N+](=O)[O-])c2)cc1` (configuration not stated), the activity change is 16.9%. For the compound `CCN(CC)c1ccc(NC(=O)c2ccc(=O)[nH]c2)cc1S(=O)(=O)Nc1ccc(OC)cc1`, the activity change was 18.7%. `COc1cccc(CNC(=O)CCCC(=O)Nc2cccc([N+](=O)[O-])c2)c1`: the activity change is 33.3%. Next, `Cc1cc(-c2ccccc2)nc(N2CCC(C(=O)NC34CC5CC(CC(C5)C3)C4)CC2)n1`: 31.5%; `CCOc1ccc(/C=N/OCC(=O)NCc2cccs2)cc1`: 5.49%. Next, `CCCCCc1ccc(-c2ccc(C(=O)O)cc2)nc1`: -76% (active); `COc1ccc2ccccc2c1/C=N/NC(=O)c1cc(C)[nH]n1`: 11.2%; `O=C(NC(=S)NC1CCCCC1)c1ccc(Cl)cc1`: 6.82%.

As to `O=c1[nH]c(NCCO)nnc1Cc1ccc(Cl)cc1`, the activity change was -1.67%. Take `Cc1ccc(-c2nc3c(cnn3-c3ccccc3)c(=O)o2)cc1`: the activity change is 9.58%. As to `O=C(/C=C/c1ccco1)Nc1cccc(-c2nc3ccccc3[nH]2)c1`, the activity change was 4.93%. `COCC1CCN(C(=O)c2ccc3oc(Cc4ccccc4)nc3c2)C1` (configuration not stated): the activity change is 0.814%. Then `COc1ccc(Oc2c(Cl)cnn(-c3ccccc3)c2=O)cc1`, with 8.72%; and `O=C(/C=C/c1ccc([N+](=O)[O-])o1)NNC(=O)c1ccc(F)cc1`, with -90.7% (active); and `Cc1csc(=O)n1CC(=O)OCC(=O)N(CC(C)C)c1c(N)n(Cc2ccccc2)c(=O)[nH]c1=O`, with 6.79%. Turning to `Oc1ccc(-c2cccc(-c3ccc(O)cc3)c2)cc1`, the activity change was -10.9%. Take `S=C(NCc1ccc(Cl)cc1)NC1CCCCC1`: the activity change was -86.1% (active). Then `COC(=O)C1CCN(C(=O)c2ccc3oc(Cc4ccc(Cl)cc4)nc3c2)CC1`, with -86% (active); and `CC(=O)c1ccc(S(=O)(=O)N(C)CCCC(=O)N(C)Cc2ccccc2F)cc1`, with 21.5%.

Turning to `O=C(c1ccc(-c2ccccc2)cc1)C1CCCN(C(=O)c2cncs2)C1` (configuration not stated), the activity change is -77.4% (active).

On to `CCNC(=O)N1CCCC(C(=O)c2ccc(-c3ccccc3)cc2)C1` (configuration not stated), for which the activity change is -9.07%. For the compound `COC(=O)c1ccc(CSc2nncn2N)cc1`, the activity change is 26.7%. Turning to `O=C(COc1ncnc2ccccc12)NC(=O)NCc1ccccc1`, the activity change is -86.9% (active). Turning to `CN(C(=O)CN1C(=O)S/C(=C\c2ccccc2F)C1=O)C1CCS(=O)(=O)C1` (configuration not stated), the activity change is 34.2%. As to `COC(=O)c1ccc(NC(=O)CSc2nnc(C3CC3)n2C)cc1`, the activity change was 40.9%. Regarding `O=C(CCNS(=O)(=O)c1ccc(Br)s1)NCc1ccccc1Cl`, the activity change was 32.2%.

For the compound `Cc1ccc(/C=C/C(=O)Nc2ccc([N+](=O)[O-])c(NC(=O)/C=C/c3ccc(C)o3)c2)o1`, the activity change is 34.4%.

Turning to `O=C(OCc1cn(-c2ccc(Cl)c(Cl)c2)nn1)c1ccccc1Cl`, the activity change is -28.4%. Consider `CSc1nsc(NC(=O)Nc2ccccc2)n1`, for which the activity change was 37.1%. On to `CCC(C)N(C(=O)COC(=O)C1C(C(=O)OC)=C(C)NC(C)=C1C(=O)OC)C1CCS(=O)(=O)C1` (configuration not stated), for which the activity change is 18.1%. For the compound `Cc1ccc(C2CC2C(=O)NN)cc1` (configuration not stated), the activity change was 19.8%. `Cc1cc(C)nc(N/N=C/c2ccncc2)n1`: the activity change was 10.7%. Take `CCCC1NC(=O)NC(C)=C1C(=O)OCC` (configuration not stated): the activity change is 2.55%. For the compound `COc1cc(NC(=O)c2ccccc2NS(=O)(=O)c2ccc(Cl)s2)cc(OC)c1`, the activity change is 26.9%.

In the case of `O=C(CCC(=O)c1cccs1)NC1CCCCCC1`, the activity change is -7.35%. As to `COc1ccc(C2N=C(N)N=C(N)N2c2ccccc2)cc1OC` (configuration not stated), the activity change is 19.2%. `CCc1ccc(S(=O)(=O)N/N=C\c2ccc([N+](=O)[O-])o2)cc1`: the activity change was 28.2%. As for `O=C(Cc1ccc([N+](=O)[O-])cc1)Nc1ccc(C(=O)N2CCOCC2)cc1`, the activity change was 31%. In the case of `CC(=O)N1c2ccc(S(=O)(=O)N3CCC(C(=O)NC4CCCC(C)C4C)CC3)cc2CC1C` (configuration not stated), the activity change was 26.4%.

`CCCCCCNCCn1cnc2c(N)ncnc21`: the activity change was 19.1%. In the case of `Cc1ccc(C(=O)O)cc1N1C(=O)CCCC1=O`, the activity change is 28.2%. Next, `CC(OC(=O)CNS(=O)(=O)/C=C/c1ccccc1)C(=O)Nc1ccc(S(=O)(=O)N2CCCC2)cc1` (configuration not stated): 11.2%. With `COc1cccc(NC(=O)NCc2ccc(F)cc2)c1`, the activity change was -88.7% (active). In the case of `CN(Cc1cnccn1)C(=O)c1cc(COc2cccc(C(F)(F)F)c2)on1`, the activity change was -92.5% (active). Next, `CCN(CC)CCn1c2c(c(SCC(=O)Nc3ccc(C(C)C)cc3)nc1=O)CCC2`: 5.82%; `Cc1nc(CN2CCN(C(=O)CCc3nnc(Cc4c[nH]c5ccccc45)o3)CC2)cs1`: 18%. Turning to `O=C(COc1cccc2c1CCNC2=O)NC1CCCCC1`, the activity change was 2.05%. Then `CCOC(=O)N1CCN(S(=O)(=O)c2ccc(Br)cc2)CC1`, with 14.3%; and `N/C(=N\OC(=O)Cc1ccccc1[N+](=O)[O-])c1ccc(Br)cc1`, with -5%.

On to `COC(=O)c1ccc(CSc2nncn2C)cc1`, for which the activity change was 9.24%.

Source of the values: PubChem BioAssay AID2094 (Broad Institute, 2009).
